# Experimental data: the supplement of paper PMC8728848
# Many of the other results were omitted from the sample, so the strongest signals are more common in it than they were.
# B1: Epa1-NP-mutant-E227A (Candida glabrata), Q6VBJ0 (protein)
# chain: MILNPALFLNKCVCIYTTLILLLLTNGGYATSSNDISLASKDPTTFPLGCSPDITTPKKGLSMELYSYDFRKKGSYPCWDAAYLDPNYPRTGYKSHRLLAKVDGVTGNINFYYHATKGCTPQLGHLPASYNYPKPLTMTNFTMLLYGYFRPKVTGFHTFTISADDLLFVNFGAGNAFDCCRRDSSADHFGNYQAYAIWGSKTAKDELTVHLDAGVYYPIRLFYNNRAYDGALSFTFKTESNENTVSDFSEYFFSLDDTEEGCPGLISYDSSCASVKTSKIIGIDYHTETPNENLVPITKTIYHLGIPCTGTTTTPLCGSGFYDPLANKCVTINTSSTSSVTKTTSHTTSKEVSFHSSISSQKTLIPKSIPSPYGPIKSQSIPTEMETSSEISSSEYAFSDVISTPSHSPYTKKHSSLNSSSYTSTVIHSLTSYSISQGIFSTSLSEQNITSKSSTDKFSTATSMSNNITQSSIIISQFSTNNENYTTTSMHTSSDKISTETLNNSISTTTSILFSNSSTILKNNTTIISSDKDTHYHPVNPTIVCSTNKTEIICASITQPSISNSNNHWSSSVLKFNSTTVRSTLPSSAGSNETSINVPFSSSTESNTSTSSTSTSNSKMVRSTLPSSAGSNETSISVPFSSSTESNTSTSSTSTSNSKMVRSTLPSSAGSNETSINVPFSSSTESNTSTSSTSTSNSKTVRSTPFSSAGIIMTSLSQRNNKSASSYASSNSKCYNTADSCRKVHSTPSYLLTSSYTSEGVDYDCSLVSTKLKINDTNCVNNKHTTKSCLKTSVTTTIPTLEIKTARKSSSNTIGLHSYPTSSPNKSISSAPIIGYISSFKTIKTASPSYQTSDLTTITTITSLNNPGSTAVENTHESNDKSRKTSSNDISSKHSVIKETKDAVESSNKSHQTNTLKCSSIIIASSSHNSYESLGGTTLTLTLSKVYSPQNNDTLPFLEISEVNPSRTVLPESSKMMQYLTSTEERNKTARNTIATNIVSISTFHFEGEGNAIRMGYTQLLLMLIGIIVMNIGT
# Assays:
# Assay in all cases: glycan array binding signal (z-score within array); higher = stronger binding
# Settings in all cases: glycan notation: IUPAC condensed, linker removed; mutation: E227A
# [1] = target: Fuc(a1-2)Gal(b1-3)GalNAc(a1-3)[Fuc(a1-2)]Gal(b1-4)Glc
# How it was run: (§1)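 From the Consortium for Functional Glycomics database, 3228 arrays were curated, keeping only those whose protein sequence was available. Binding is given as a within-array Z-score averaged across arrays sharing a protein sequence and across linkers. Negative Z-scores can be read as non-binding.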
# [2] = target: Fuc(a1-2)Gal(b1-3)GlcNAc(b1-3)[Gal(b1-4)GlcNAc(b1-6)]Gal(b1-4)Glc
# How it was run: as §1
# [3] = target: Fuc(a1-2)Gal(b1-3)[Fuc(a1-4)]GlcNAc(b1-2)Man(a1-3)[Fuc(a1-2)Gal(b1-3)[Fuc(a1-4)]GlcNAc(b1-2)Man(a1-3)]Man(b1-4)GlcNAc(b1-4)GlcNAc
# How it was run: as §1
# [4] = target: Fuc(a1-2)Gal(b1-4)Fuc(a1-3)]GlcNAc(b1-2)Man(a1-3)[Fuc(a1-2)Gal(b1-4)[Fuc(a1-3)]GlcNAc(b1-2)Man(a1-6)]Man(b1-4)GlcNAc(b1-4)GlcNAc
# How it was run: as §1
# [5] = target: Fuc(a1-2)[Gal(a1-3)]Gal(b1-3)GlcNAc(b1-3)GalNAc
# How it was run: as §1
# [6] = target: Fuc(a1-2)[Gal(a1-3)]Gal(b1-4)[Fuc(a1-3)]GlcNAc(b1-3)GalNAc
# How it was run: as §1
# [7] = target: Fuc(a1-2)[Gal(a1-4)]Gal(b1-4)GlcNAc
# How it was run: as §1
# [8] = target: Fuc(a1-2)[GalNAc(a1-3)]Gal(b1-3)GlcNAc(b1-3)GalNAc
# How it was run: as §1
# [9] = target: Fuc(a1-2)[GalNAc(a1-3)]Gal(b1-4)[Fuc(a1-3)]GlcNAc
# How it was run: as §1
# [10] = target: Fuc(a1-2)[GalNAc(b1-3)]Gal
# How it was run: as §1
# [11] = target: Fuc(a1-3)[Gal(b1-4)]GlcNAc6S
# How it was run: as §1
# [12] = target: Fuc(a1-3)[Gal3S(b1-4)]Glc
# How it was run: as §1
# Gal(b1-2)Gal = target: Gal(b1-2)Gal
# How it was run: as §1
# Gal(b1-3)Gal(b1-4)GlcNAc = target: Gal(b1-3)Gal(b1-4)GlcNAc
# How it was run: as §1
# Gal(b1-3)GalNAc = target: Gal(b1-3)GalNAc
# How it was run: as §1
# [13] = target: Gal(b1-3)GalNAc(b1-4)Gal(b1-4)Glc
# How it was run: as §1
# [14] = target: Gal(b1-3)GlcNAc(a1-6)Gal(b1-4)GlcNAc
# How it was run: as §1
# [15] = target: Gal(b1-3)GlcNAc(b1-6)Gal(b1-4)GlcNAc
# How it was run: as §1
# Gal(b1-3)GlcNAc6S = target: Gal(b1-3)GlcNAc6S
# How it was run: as §1
# Gal(b1-4)Glc = target: Gal(b1-4)Glc
# How it was run: as §1
# [16] = target: Gal(b1-4)GlcNAc(b1-3)Gal(b1-4)GlcNAc(b1-3)Gal(b1-4)GlcNAc(b1-2)Man(a1-3)[Gal(b1-4)GlcNAc(b1-3)Gal(b1-4)GlcNAc(b1-3)Gal(b1-4)GlcNAc(b1-2)Man(a1-6)]Man(b1-4)GlcNAc(b1-4)GlcNAc
# How it was run: as §1
# [17] = target: Gal(b1-4)GlcNAc(b1-3)Gal(b1-4)GlcNAc(b1-3)Gal(b1-4)GlcNAc(b1-2)[Gal(b1-4)GlcNAc(b1-3)Gal(b1-4)GlcNAc(b1-3)Gal(b1-4)GlcNAc(b1-6)]Man(a1-6)[Gal(b1-4)GlcNAc(b1-3)Gal(b1-4)GlcNAc(b1-3)Gal(b1-4)GlcNAc(b1-2)Man(a1-3)]Man(b1-4)GlcNAc(b1-4)[Fuc(a1-6)]GlcNAc
# How it was run: as §1
# [18] = target: Gal(b1-4)GlcNAc(b1-6)[Gal(b1-3)]GalNAc
# How it was run: as §1
# Gal3S(b1-4)Glc = target: Gal3S(b1-4)Glc
# How it was run: as §1
# Gal6S(b1-3)GlcNAc6S = target: Gal6S(b1-3)GlcNAc6S
# How it was run: as §1
# Gal6S(b1-4)Glc = target: Gal6S(b1-4)Glc
# How it was run: as §1
# Gal6S(b1-4)Glc6S = target: Gal6S(b1-4)Glc6S
# How it was run: as §1
# Gal6S(b1-4)GlcNAc = target: Gal6S(b1-4)GlcNAc
# How it was run: as §1
# Gal6S(b1-4)GlcNAc6S = target: Gal6S(b1-4)GlcNAc6S
# How it was run: as §1
# GalNAc(b1-4)GlcNAc6S = target: GalNAc(b1-4)GlcNAc6S
# How it was run: as §1
# GalNAc4S6S(b1-4)GlcNAc = target: GalNAc4S6S(b1-4)GlcNAc
# How it was run: as §1
# Glc(a1-6)Glc(a1-6)Glc = target: Glc(a1-6)Glc(a1-6)Glc
# How it was run: as §1
# [19] = target: GlcNAc(a1-4)Gal(b1-4)GlcNAc
# How it was run: as §1
# [20] = target: GlcNAc(a1-4)Gal(b1-4)GlcNAc(b1-3)Gal(b1-4)Glc
# How it was run: as §1
# [21] = target: GlcNAc(b1-2)Man(a1-3)[GlcNAc(b1-2)Man(a1-6)]Man(b1-4)GlcNAc(b1-4)GlcNAc
# How it was run: as §1
# GlcNAc(b1-3)Fuc = target: GlcNAc(b1-3)Fuc
# How it was run: as §1
# [22] = target: GlcNAc(b1-3)Gal(b1-3)GalNAc
# How it was run: as §1
# [23] = target: GlcNAc(b1-3)Gal(b1-4)GlcNAc(b1-3)Gal(b1-4)GlcNAc(b1-2)[GlcNAc(b1-3)Gal(b1-4)GlcNAc(b1-3)Gal(b1-4)GlcNAc(b1-6)]Man(a1-6)[GlcNAc(b1-3)Gal(b1-4)GlcNAc(b1-3)Gal(b1-4)GlcNAc(b1-2)Man(a1-3)]Man(b1-4)GlcNAc(b1-4)[Fuc(a1-6)]GlcNAc
# How it was run: as §1
# [24] = target: GlcNAc(b1-3)Gal(b1-4)GlcNAc(b1-6)[GlcNAc(b1-3)Gal(b1-3)]GalNAc
# How it was run: as §1
# GlcNAc(b1-3)GalNAc = target: GlcNAc(b1-3)GalNAc
# How it was run: as §1
# [25] = target: Man(a1-2)Man(a1-3)[Man(a1-2)Man(a1-6)]Man
# How it was run: as §1
# [26] = target: Man(a1-2)Man(a1-3)[Man(a1-6)]Man(a1-6)[Man(a1-2)Man(a1-3)]Man(b1-4)GlcNAc(b1-4)GlcNAc
# How it was run: as §1
# [27] = target: Man(a1-3)[Man(a1-6)]Man(a1-6)[Man(a1-3)]Man
# How it was run: as §1
# [28] = target: Neu5Ac(a2-3)Gal(b1-3)[Fuc(a1-4)]GlcNAc
# How it was run: as §1
# [29] = target: Neu5Ac(a2-3)Gal(b1-3)]Neu5Ac(a2-3)Gal(b1-4)]GlcNAc
# How it was run: as §1
# [30] = target: Neu5Ac(a2-3)Gal(b1-4)GlcNAc(b1-3)Gal(b1-4)GlcNAc(b1-3)Gal(b1-4)GlcNAc
# How it was run: as §1
# [31] = target: Neu5Ac(a2-3)Gal(b1-4)[Fuc(a1-3)]GlcNAc(b1-3)GalNAc
# How it was run: as §1
# [32] = target: Neu5Ac(a2-3)Gal(b1-4)[Fuc(a1-3)]GlcNAc(b1-6)[Neu5Ac(a2-3)Gal(b1-3)]GalNAc
# How it was run: as §1
# [33] = target: Neu5Ac(a2-6)Gal(b1-4)GlcNAc(b1-2)Man(a1-3)Man(b1-4)GlcNAc(b1-4)GlcNAc
# How it was run: as §1
# [34] = target: Neu5Ac(a2-6)Gal(b1-4)GlcNAc(b1-2)Man(a1-6)[Man(a1-3)]Man(b1-4)GlcNAc(b1-4)GlcNAc
# How it was run: as §1
# [35] = target: Neu5Ac(a2-6)Gal(b1-4)GlcNAc(b1-3)Gal(b1-4)GlcNAc(b1-6)[Gal(b1-3)]GalNAc
# How it was run: as §1
# [36] = target: Neu5Ac(a2-8)Neu5Ac(a2-8)Neu5Ac(a2-3)[Gal(b1-3)GalNAc(b1-4)]Gal(b1-4)Glc
# How it was run: as §1
binder,measurement,setting,value
B1,glycan array binding signal (z-score),[1],-0.214
same,glycan array binding signal (z-score),[2],-0.138
same,glycan array binding signal (z-score),[3],-0.162
same,glycan array binding signal (z-score),[4],-0.184
same,glycan array binding signal (z-score),[5],-0.204
same,glycan array binding signal (z-score),[6],-0.168
same,glycan array binding signal (z-score),[7],-0.221
same,glycan array binding signal (z-score),[8],-0.197
same,glycan array binding signal (z-score),[9],-0.13
same,glycan array binding signal (z-score),[10],-0.161
same,glycan array binding signal (z-score),[11],-0.143
same,glycan array binding signal (z-score),[12],-0.172
same,glycan array binding signal (z-score),Gal(b1-2)Gal,-0.041
same,glycan array binding signal (z-score),Gal(b1-3)Gal(b1-4)GlcNAc,2.03
same,glycan array binding signal (z-score),Gal(b1-3)GalNAc,1.28
same,glycan array binding signal (z-score),[13],3.42
same,glycan array binding signal (z-score),[14],-0.057
same,glycan array binding signal (z-score),[15],7.88
same,glycan array binding signal (z-score),Gal(b1-3)GlcNAc6S,1.37
same,glycan array binding signal (z-score),Gal(b1-4)Glc,-0.13
same,glycan array binding signal (z-score),[16],0.626
same,glycan array binding signal (z-score),[17],1.15
same,glycan array binding signal (z-score),[18],1.27
same,glycan array binding signal (z-score),Gal3S(b1-4)Glc,-0.193
same,glycan array binding signal (z-score),Gal6S(b1-3)GlcNAc6S,1.88
same,glycan array binding signal (z-score),Gal6S(b1-4)Glc,4.56
same,glycan array binding signal (z-score),Gal6S(b1-4)Glc6S,6.39
same,glycan array binding signal (z-score),Gal6S(b1-4)GlcNAc,5.93
same,glycan array binding signal (z-score),Gal6S(b1-4)GlcNAc6S,15.2
same,glycan array binding signal (z-score),GalNAc(b1-4)GlcNAc6S,-0.184
same,glycan array binding signal (z-score),GalNAc4S6S(b1-4)GlcNAc,-0.197
same,glycan array binding signal (z-score),Glc(a1-6)Glc(a1-6)Glc,-0.201
same,glycan array binding signal (z-score),[19],-0.198
same,glycan array binding signal (z-score),[20],-0.194
same,glycan array binding signal (z-score),[21],-0.191
same,glycan array binding signal (z-score),GlcNAc(b1-3)Fuc,-0.185
same,glycan array binding signal (z-score),[22],-0.176
same,glycan array binding signal (z-score),[23],-0.163
same,glycan array binding signal (z-score),[24],-0.207
same,glycan array binding signal (z-score),GlcNAc(b1-3)GalNAc,-0.214
same,glycan array binding signal (z-score),[25],-0.166
same,glycan array binding signal (z-score),[26],-0.198
same,glycan array binding signal (z-score),[27],-0.196
same,glycan array binding signal (z-score),[28],-0.197
same,glycan array binding signal (z-score),[29],-0.213
same,glycan array binding signal (z-score),[30],-0.202
same,glycan array binding signal (z-score),[31],-0.12
same,glycan array binding signal (z-score),[32],-0.16
same,glycan array binding signal (z-score),[33],-0.2
same,glycan array binding signal (z-score),[34],-0.2
same,glycan array binding signal (z-score),[35],0.553
same,glycan array binding signal (z-score),[36],-0.194
